We go through 36 compounds from PubChem BioAssay (NCI).

“And” between values parts separate entries of the source, which are not always exact repeats. Equal entries are not always repeated. This is part of a sample that, as a whole, favours compounds with a hit. Of some 83,000 tested, about 20% had one in any assay.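 Testing used 96-well plates and a 48-hour single-concentration exposure. Example: -40 means 40% of the starting cells died.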 The source made the active and inactive calls. Rule for the calls: active = growth percent below 10; inactive = the rest.

This test has as its system MDA-MB-468 breast. In words: NCI-60 one-dose screen, 48 h (100 = growth as untreated, 0 = no growth, -100 = all killed). The note with it: 10 µM unless noted.
Consider `COc1cccc(/C=N\NC(=O)c2ccncc2)c1O`, for which the growth is 64.4% (inactive).

In the case of `Cn1cc(-c2csc(-c3c[nH]c4ccc(F)cc34)n2)c2cnccc21`, the growth was -49.6% (active).

As to `CCC1OC(OC)C=CC1=O` (stereo unspecified), the growth was 100% (inactive).

As to `O=C(COc1ccc(-c2nc3ccccc3[nH]2)cc1)N=Nc1c(O)[nH]c2ccccc12`, the growth was 34.5% (inactive).

Turning to `NS(=O)(=O)c1cccc(NC(=O)C(=O)C2C(=O)Nc3ccccc32)c1` (stereo unspecified), the growth was 101% (inactive).

On to `CC(C)[C@@H]1NC(=O)[C@]2(C)CSC(=N2)c2ccnc(c2)CNC(=O)C[C@@H](/C=C/CCS)OC1=O`, for which the growth was 42.7% (inactive).

Turning to `O=C(O)c1ccc(Br)nc1`, the growth is 88.6% (inactive).

Turning to `COc1ccccc1/C=N\N=C(N/N=C/c1ccccc1OC)N/N=C/c1ccccc1OC`, the growth is 58.3% (inactive) and 10.5% (inactive).

As for `CCCCCCN(CCCCCC)CC(O)c1ccc2c3c(cccc13)CC2` (stereo unspecified), the growth is 55.6% (inactive).

Turning to `C=CCn1c2ccccc2c2c3c(c4c5ccccc5n(CC=C)c4c21)C(=O)N(O)C3=O`, the growth is 24% (inactive).

For the compound `Cc1cccc(Oc2ccc(Nc3ncnc4ccc(NC(=O)CN(C)C)cc34)cc2Cl)c1`, the growth is -45.2% (active).

Consider `Nc1cc(C(=O)O)cc(-n2c(O)c(C=C3N=c4ccccc4=N3)sc2=S)c1`, for which the growth was 105% (inactive).

Consider `COC(=O)Nc1ccc(-c2nc(-c3cccc(O)c3)c(-c3ccnc(Br)c3)[nH]2)cc1`, for which the growth is 25.6% (inactive).

With `CN1CCN(/C=C2\CC(C(=O)NCc3ccc(Cl)cc3Cl)NC2=O)CC1` (stereo unspecified), the growth was 103% (inactive).

Turning to `CC(=O)Nc1ccc(C(=O)Nc2cc(-c3ccccc3)ccc2N)cc1`, the growth is 110% (inactive).

Regarding `CC(=O)C1=C(C)NC(NN)=NC1c1cccc(Cl)c1` (stereo unspecified), the growth is 105% (inactive).

In the case of `CO[C@H]1/C=C(/C)CCC[C@H](C)[C@H](O)[C@@H](C)C(=O)C(C)(C)[C@@H](O)CC(=O)O[C@@H]1/C(C)=C/c1csc(C)n1`, the growth is -23.3% (active).

As for `COc1ccccc1/C=N\NC(=S)Nc1ccc(F)cc1`, the growth is 72.9% (inactive).

Consider `CC(=O)OCC1OC(OC2C(COC(C)=O)OC(OCCC[S-])C(OC(C)=O)C2OC(C)=O)C(OC(C)=O)C(OC(C)=O)C1OC(C)=O.[Au+].c1ccc(CN2[CH-]N(Cc3ccccc3)C(c3ccccc3)=C2c2ccccc2)cc1` (stereo unspecified), for which the growth is 10.2% (inactive).

On to `Cc1ccc(NS(=O)(=O)c2ccc3c(c2)C2OCCC2C(c2ccc(C(=O)C(C)C)cc2)N3)cc1C` (stereo unspecified), for which the growth was -4.81% (active).

Turning to `N=C(N)c1ccc(-c2ccc(-c3ccc(Cl)cc3)s2)nc1`, the growth was -56.4% (active).

Regarding `COc1ccc(-c2cc(Cc3cccs3)c(=O)n(Cn3ccc4ccccc43)n2)cc1`, the growth was 110% (inactive).

Regarding `C#CCn1c2c(c3ccccc31)C[C@]1(C)[C@H]3CC[C@@H]4[C@@H]5C(=CCC[C@H]5C(=C)C)CC[C@@]4(C)[C@]3(C)CC[C@H]1C2(C)C`, the growth was 117% (inactive).

For `O[C@H]1CO[C@H]2[C@@H]1OC[C@@H]2Oc1ccc(Nc2nc(Nc3ccc(F)c(Cl)c3)ncc2F)cc1Cl`, the growth is 97.6% (inactive).

In the case of `CCOC(=O)c1cnc2c(N=Nc3ccc(OC)cc3)c(N)nn2c1N`, the growth is 116% (inactive).

`O=C1c2cccc3cccc(c23)C(=O)N1N1C(=O)c2cccc3c(N4CCOCC4)ccc(c23)C1=O`: the growth was 99.9% (inactive).

As for `Cn1cc(-c2csc(-c3cn(C)c4ncccc34)n2)c2cc(Br)cnc21`, the growth was -28.4% (active).

Regarding `COc1ccccc1N(C(C)=O)C1=C(Cl)C(=O)c2ccccc2C1=O`, the growth was -92.8% (active).

On to `COc1ccc(-c2ccc(-c3ccc(C(=N)N)cn3)s2)cc1OC`, for which the growth is 92.6% (inactive).

For `C=C1C(=O)O[C@H]2[C@H]1CC/C(COC(=O)NCC(C)c1ccc(CC(C)C)cc1)=C\CC[C@@]1(C)O[C@@H]21` (stereo partly specified), the growth was -64% (active).

As to `O=C(/C=C\c1ccc2c(c1)OCO2)/C=C/c1ccc2c(c1)OCO2`, the growth is 20.3% (inactive).

As for `COc1ccc(/C=N/NC(=O)CN2CCN(c3cc4c(cc3F)c(=O)c(C(=O)O)cn4C3CC3)CC2)cc1O`, the growth was 101% (inactive).

As to `CCOC(=O)c1c(C)oc(C)c(C(=O)OCC)c1=O`, the growth is 103% (inactive).

In the case of `COc1ccc(-c2cc(-c3ccc(Cl)cc3)nc(SCCCCCCC(=O)NO)n2)cc1`, the growth is 12.7% (inactive).

Consider `CC(=O)Nc1ccc2c(c1)Cc1c(F)cccc1-2`, for which the growth was 8.46% (active).

On to `COc1ccc(N)c(-c2cc3c(c4c2[nH]c2ccc(OC)cc24)CCCC3)c1`, for which the growth is 94.5% (inactive).
